From PubChem BioAssay (NCI) come the findings set out here.

Holding throughout (experiment): NCI-60 one-dose screen, 48 h (100 = growth as untreated, 0 = no growth, -100 = all killed)
In experiment [1] the test system is NCI-H23 lung. The settings on record: 10 µM unless noted.
Experiment [2] relates to NCI-H226 lung. The settings on record: 10 µM unless noted.
Experiment [3] concerns NCI-H322M lung. The settings on record: 10 µM unless noted.
The test system of experiment [4] is HOP-62 NSCLC. The settings on record: 10 µM unless noted.
In experiment [5] the test system is NCI-H460 lung. The settings on record: 10 µM unless noted.
In experiment [6] the test system is HOP-92 NSCLC. The settings on record: 10 µM unless noted.
Experiment [7] concerns NCI-H522 lung. As to conditions: 10 µM unless noted.
For experiment [8], the system named is A549/ATCC NSCLC. The settings on record: 10 µM unless noted.
The subject of experiment [9] is 786-0 renal. As to conditions: 10 µM unless noted.
For experiment [10], the system named is COLO 205 colon. As to conditions: 10 µM unless noted.
Experiment [11] has as its system DU-145 prostate. As to conditions: 10 µM unless noted.
In experiment [12] the test system is K-562 leukemia. As to conditions: 10 µM unless noted.
Experiment [13] concerns MALME-3M melanoma. The settings on record: 10 µM unless noted.
Experiment [14] deals with MDA-MB-231 breast. The settings on record: 10 µM unless noted.
The test system of experiment [15] is RXF 393 renal. The settings on record: 10 µM unless noted.
Experiment [16] deals with SF-268 CNS. As to conditions: 10 µM unless noted.
Experiment [17] relates to SF-295 CNS. As to conditions: 10 µM unless noted.
Experiment [18] relates to SF-539 CNS. The settings on record: 10 µM unless noted.
Experiment [19] relates to UACC-257 melanoma. The settings on record: 10 µM.
Experiment [20] concerns M14 melanoma. The settings on record: 10 µM unless noted.

Compounds without any hit were thinned out: in the full panel of roughly 83,000, 20% have a hit.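 Treatment: one concentration, 48 hours, 96-well format. Scoring: percent growth, with anything below 10 considered active.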 A number with no mark means an inactive call. Active and inactive are the calls of the source.

`O=C(/C=C1\C=CN(CCCCCCF)c2ccccc21)n1ccc2ccccc21`: the growth in experiment [1] is 89.5%; in experiment [2], 48.4%; in experiment [3], 96.6%; in [4], 85.8%; in [5], 110%; in [6] it was 70.3%. Also, the growth in experiment [7] is 86.4%; in [8] it was 102%; in experiment [9] it was 111%; in [10] it was 103%; in [11], 109%; in experiment [12], 91.2%. Besides, the growth in experiment [13] was 91.6%; in [14], 84.4%; in [15], 121%; in [16], 99.7%; in experiment [17] it was 94.6%; in experiment [18], 99.3%. In experiment [19], the growth is 103%.

For `CC[C@@](C)(NC(=O)C(C)(C)NC(=O)[C@@H](NC(=O)[C@@H]1CCCN1C(=O)C(C)(C)NC(=O)[C@H](CC(C)C)NC(=O)CNC(=O)C(C)(C)NC(=O)[C@@H](NC(=O)C(C)(C)NC(=O)[C@H](CCC(N)=O)NC(=O)[C@H](C)NC(=O)C(C)(C)NC(=O)[C@H](C)NC(=O)C(C)(C)NC(=O)[C@H](C)NC(=O)C(C)(C)NC(C)=O)C(C)C)C(C)C)C(=O)N[C@@H](CCC(N)=O)C(=O)N[C@@H](CCC(N)=O)C(=O)N[C@H](CO)CC1CCCCC1`, the growth is 16.2% [5 µM] in experiment [1]; 47.8% [5 µM] in experiment [2]; 48.8% [5 µM] in experiment [3]; 47.2% [5 µM] in [4]; 35.1% [5 µM] in experiment [5]; -17.2% [5 µM] (active) in experiment [6]. Moreover, the growth in experiment [7] was 1.56% [5 µM] (active); in [8] it was 47.8% [5 µM]; in [9], -14.2% [5 µM] (active); in [10], -7.42% [5 µM] (active); in [11], 35.1% [5 µM]; in experiment [12] it was 32.1% [5 µM]. In addition, the growth is -18.4% [5 µM] (active) in experiment [13]; 32.7% [5 µM] in [14]; 23.7% [5 µM] in experiment [15]; 32.6% [5 µM] in experiment [16]; 81.8% [5 µM] in experiment [17]; 18.8% [5 µM] in experiment [18].

Turning to `C=C(C)C(=O)O[C@H]1C[C@@]2(C)OC(=CC2=O)[C@H](C)[C@H](O)[C@H]2OC(=O)C(=C)[C@@H]21`, the growth in experiment [1] was 58.4%; in [2] it was 92.2%; in experiment [3], 93.8%; in experiment [4], 93.5%; in experiment [5], 93.3%; in experiment [6], 69.7%. Besides, the growth in experiment [7] was -67.6% (active); in [8], 94.7%; in experiment [9] it was 64.2%; in experiment [10], 13.6%; in experiment [11] it was 73.2%; in [12], 20.4%. The growth in [13] was 48.3%; in experiment [14], 76.6%; in [15] it was 22.2%; in experiment [16], 79.8%; in experiment [17], 93.8%; in experiment [18] it was 74.7%. In experiment [19], the growth is 67%.

For the compound `O=C(CSc1nnc(-c2ccc(Cl)cc2)n1-c1ccccc1)Nc1ccc(F)cc1`, the growth in experiment [1] is 82.3%; in [2], 96.1%; in [3], 80.3%; in experiment [4], 75.2%; in experiment [5], 40.8%; in [6], 99.2%. Also, the growth is 71.8% in [7]; 57.3% in experiment [8]; 68.1% in [9]; 96.6% in [10]; 93% in experiment [11]; 92.4% in experiment [12]. In addition, the growth in experiment [13] is 80.1%; in experiment [14], 49.4%; in experiment [15], 82.9%; in experiment [16] it was 79.7%; in [17], 65.5%; in experiment [18] it was 60%. In addition, in experiment [19], the growth was 98.8%.

Consider `CCN(CC)c1ccc2cc(C(=O)NCCOCCOCCOCCn3cc(CCC(=O)Nc4ccc(C(=O)c5ccc(NC(=O)OC(C)(C)C)cc5)cc4)nn3)c(=O)oc2c1`, for which the growth is 61.7% in experiment [1]; 20.3% in experiment [2]; 74.5% in [3]; 53.5% in experiment [4]; 78.9% in experiment [5]; 85.7% in experiment [6]. The growth in [7] was 28.4%; in experiment [8], 73.1%; in [9] it was 73.2%; in [10], 38.2%; in [11], 61.8%; in [12], 38.3%. Besides, the growth in experiment [13] is 83.9%; in experiment [14], 53.7%; in experiment [15], 69.8%; in [16], 65%; in experiment [17], 43.3%; in experiment [18], 79.5%. Besides, in experiment [19], the growth is 63.1%.

For the compound `O=C(NCCCNc1cc(-c2cn(-c3ccccc3)nc2-c2cccc(O)c2)ccn1)Nc1ccc(F)cc1`, the growth was 26.3% in [1]; 32.6% in experiment [2]; 35.3% in [3]; 24% in [4]; 21.4% in experiment [5]; -11.5% (active) in experiment [6]. For the same compound, the growth in experiment [7] is 1.7% (active); in experiment [8], 29.2%; in experiment [9], -39.4% (active); in experiment [10], -39.4% (active); in [11], 31.4%; in experiment [12], 5.52% (active). In addition, the growth was -27.3% (active) in experiment [13]; 0.136% (active) in [14]; -34.9% (active) in experiment [15]; 18% in [16]; -44.3% (active) in experiment [17]; 6.41% (active) in experiment [18]. In addition, the growth in experiment [19] is -51.9% (active).

Regarding `O=S(=O)(NCCCNc1nccc(-n2cnc3ccccc32)n1)c1ccc(F)cc1`, the growth in experiment [1] was 70.4%; in experiment [2] it was 64.1%; in experiment [3], 99.5%; in experiment [4], 82.7%; in [5], 79.7%; in experiment [6], 87.9%. In addition, the growth in [7] was 68.5%; in [8], 88.8%; in [9], 97.7%; in experiment [10], 86%; in [11] it was 87.2%; in experiment [12], 37.2%. For the same compound, the growth in experiment [13] is 86.1%; in experiment [14] it was 74.4%; in [15] it was 163%; in [16], 86.3%; in [17], 70.6%; in experiment [18], 86.2%. The growth in experiment [19] is 66.2%.

Turning to `Oc1ccc(CSc2nnc(-c3cnccn3)n2-c2ccccc2)c2cccnc12`, the growth in [1] was 26.9%; in experiment [2] it was 30%; in experiment [3] it was 31.2%; in experiment [4] it was 22.1%; in experiment [5], 10.4%; in experiment [6], -3.39% (active). The growth is 2.33% (active) in experiment [7]; 29.5% in experiment [8]; 35.1% in experiment [9]; 103% in experiment [10]; 35.6% in experiment [11]; 19.6% in [12]. For the same compound, the growth in [13] is 42.9%; in experiment [14] it was 32.1%; in experiment [15], 33.7%; in experiment [16], 22.4%; in experiment [17], 7.13% (active); in experiment [18], 22.7%. Also, the growth is 17.4% in [19] and 16.8% in experiment [20].
